In PubChem BioAssay:
Results filed as inconclusive are left out. The source made the active and inactive calls.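 How the source made its calls, unless noted: active means normalized viability below 100% at a tested concentration; inactive means the rest.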

Columns and labels:
[1] = viability loss in pontine glioma line – cell-based, SU-DIPG-XVII, MIPE5.0, CellTiter-Glo, qHTS, dose response (AID 1347060; cut-off not given, nearly all actives have AC50 up to about 26 µM); conditions: CellTiter-Glo ATP luminescence
[2] = viability loss in pontine glioma line – cell-based, SU-DIPG-XXV, MIPE5.0, CellTiter-Glo, qHTS, dose response (AID 1347065; cut-off not given, nearly all actives have AC50 up to about 26 µM;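 further: cells exposed to compound for 48 hours before ATP readout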); conditions: CellTiter-Glo ATP luminescence
[3] = growth inhibition of DIPG cells – cell-based, MIPE5.0 library, qHTS (AID 1347068; cut-off not given, nearly all actives have IC50 up to about 30 µM); conditions: SU-DIPG-XXV viability
[4] = viability loss with induced miR-34 in A549 – imaging, A549 dox-inducible miR-34, nuclei and caspase counts, primary screen (AID 1347080;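 active means compounds whose cell count with miR-34 switched on is under 0.7 times the count with it off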); conditions: A549 miR-34 inducible, Hoechst nuclei count, 48 h
[5] = MELAS cybrid and Rieske KO viability enhancers – cell-based, MELAS cybrids, Rieske KO mouse fibroblasts, CellTiter-Glo, primary screen (AID 1508586;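 active means mean z-score across replicates of 1.96 or higher in either the MELAS or the Rieske mutant cell line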;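 further: z relative to plate mean and SD of compound and empty wells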); conditions: low glucose
[6] = drug combination growth inhibition, ovarian cancer – cell-based, oncology-focused library, rucaparib conditional, profiling panel (AID 1508598); conditions: patient-derived ovarian cancer cells, CellTiter-Glo viability, 144 h, stronger effect = lower value
[7] = growth inhibition, single agent or in combination, cell-based, chromothripsis tumors, cisplatin or BGB combos (AID 1671449; in the data active means inhibition above about 80%;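 further: cells exposed for 96 hours; 0% = vehicle DMSO and 100% = killing by high DMSO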); conditions: LFS_MB_P medulloblastoma cells
[8] = growth inhibition, single agent and combos, cell-based, chromothripsis tumors, cisplatin or BGB combos (AID 1671450; in the data active means inhibition above about 80%;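 further: cells exposed to compound for four days; 0% = vehicle DMSO and 100% = cell killing by high DMSO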); conditions: HDN33 neuroblastoma cells, stronger effect = higher value
[9] = growth inhibition, single agents and combos, ICB984, cell-based, cisplatin or BGB combos, synergistic combos for chromothripsis tumors (AID 1671451; call rule not given here;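 further: cells exposed for 96 hours before readout; 0% = vehicle DMSO and 100% = killing by high DMSO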); conditions: ICB984 medulloblastoma cells, drug combinations, stronger effect = higher value
[10] = growth inhibition, single agents and combos, LFS_MB_1R, cell-based, cisplatin or BGB combos, synergistic combos for chromothripsis tumors (AID 1671452; in the data active means inhibition above about 80%;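 further: cells exposed for 96 hours before readout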); conditions: LFS_MB_1R medulloblastoma cells, stronger effect = higher value
[11] = growth inhibition, single agents and combos, HTB85, cell-based, BGB or cisplatin IC20 combos, synergistic combos for chromothripsis tumors (AID 1671453; in the data active means inhibition above about 80%;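 further: cells exposed for 96 hours before readout; 0% = vehicle DMSO and 100% = high DMSO killing control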); conditions: HTB85 osteosarcoma cells, drug combinations, stronger effect = higher value
[12] = growth inhibition, single agents and combos, CRL2098, cell-based, BGB or cisplatin IC20 combos, synergistic combos for chromothripsis tumors (AID 1671454; in the data active means inhibition above about 80%;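 further: cells exposed for 96 h before readout; 0% = vehicle DMSO and 100% = killing by high DMSO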); conditions: CRL2098 osteosarcoma cells, drug combinations, stronger effect = higher value
[13] = growth inhibition, single agents and combos, HD-MB03, cell-based, BGB or cisplatin IC20 combos, synergistic combos for chromothripsis tumors (AID 1671455; in the data active means inhibition above about 83%;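 further: 0% = vehicle DMSO and 100% = high DMSO as cytotoxic control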); conditions: HD-MB03 medulloblastoma cells, stronger effect = higher value
[14] = growth inhibition, single agents and combos, UWB1.289, cell-based, BGB or cisplatin combos, synergistic combos for chromothripsis tumors (AID 1671456; in the data active means inhibition above about 80%;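 further: cells exposed to compound for four days; 0% = vehicle DMSO and 100% = killing by high DMSO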); conditions: UWB1.289 ovarian carcinoma cells, stronger effect = higher value
[15] = growth inhibition, single agents and combos, LFS_MB_2R, cell-based, cisplatin combos, synergistic combos for chromothripsis tumors (AID 1671457; in the data active means inhibition above about 80%;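 further: cells exposed to compound for four days before readout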); conditions: LFS_MB_2R medulloblastoma cells, stronger effect = higher value
[16] = growth inhibition, MDA-MB-436, cell-based, BGB or cisplatin combos, synergistic combos for chromothripsis tumors (AID 1671458; call rule not given here;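 further: cells exposed for 96 hours; 0% = vehicle DMSO and 100% = killing by high DMSO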); conditions: MDA-MB-436 breast carcinoma growth inhibition, drug combinations, stronger effect = higher value
[17] = UWB1.289_BRCA1 ovarian cancer growth, cell-based, BGB or cisplatin combinations (AID 1671459; in the data active means inhibition above about 80%); conditions: UWB1.289 BRCA1 ovarian carcinoma, drug combinations, stronger effect = higher value
[18] = drug combination toxicity in non-malignant astrocytes – cell-based, BGB or cisplatin IC20 combos, cytotoxicity control for chromothriptic childhood tumor combination screen (AID 1671460; in the data active means inhibition above about 80%;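 further: cells exposed to compounds for 96 hours before viability readout; 0% = vehicle and 100% = killing control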); conditions: Human astrocytes, viability inhibition, drug combinations, at 0.5 µM, stronger effect = higher value
[19] = BT084 cell growth, single and combined drugs, ICGC_MB145, cisplatin and BGB IC40 combos (AID 1671461; in the data active means inhibition above about 80%;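 further: cells exposed to drugs for 96 hours; 0% = vehicle DMSO and 100% = high DMSO full killing control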); conditions: BT084 medulloblastoma cells, drug combinations, stronger effect = higher value
[20] = RCMB18 cell growth, single agent and combined, cisplatin and BGB IC40 combos (AID 1671462; in the data active means inhibition above about 80%;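 further: cells exposed to compound for four days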); conditions: RCMB18 medulloblastoma cells, stronger effect = higher value
[21] = CRL1545 cell growth, single agent and combined, cisplatin and BGB IC20 combos (AID 1671464; in the data active means inhibition above about 80%;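 further: cells exposed to compound for 96 hours before readout; 0% = vehicle DMSO and 100% = high DMSO killing control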); conditions: CRL1545 osteosarcoma cells, stronger effect = higher value
[22] = measured here: combination with BGB IC40, at 0.05 µM
[23] = measured here: with BGB IC20 combination, at 0.5 µM
[24] = measured here: with cisplatin IC20 combination, at 0.5 µM
[25] = measured here: combination with cisplatin, at 0.5 µM
[26] = measured here: combination with cisplatin, at 5 µM

COc1ccc(-n2c(SCCCN3C(=O)c4cccc5cccc(c45)C3=O)nnc2-c2ccncc2)cc1
outcome [1]: inactive
outcome [2]: inactive
outcome [3]: inactive
fold change ([4]; stronger effect = lower value, cell number ratio, induced over uninduced): 0.884 (inactive)
fold change ([4]; measured here: relative caspase fold change +Dox/-Dox): 0.42
cell count ([4]; measured here: total cells with miR-34 induction, stronger effect = lower value): 6580
cell count ([4]; measured here: total cells without miR-34 induction): 7440
z-score ([5]; MELAS cybrid survival, CellTiter-Glo 48 h, stronger effect = higher value): -0.376 (inactive)
z-score ([5]; Rieske KO mouse fibroblast survival, CellTiter-Glo 72 h): 1.13
viability ([6]; at 0.000305 µM, OCI-C5x cells, with rucaparib 10 µM, 100% = cells with rucaparib alone): 118% (inactive)
viability ([6]; at 0.000305 µM, OCI-C5x cells, without rucaparib): 116% (inactive)
viability ([6]; at 0.000305 µM, OCI-P5x cells, with rucaparib 20 µM, 100% = cells with rucaparib alone): 101% (inactive)
viability ([6]; at 0.000305 µM, OCI-P5x cells, without rucaparib): 100% (inactive)
viability ([6]; at 0.00122 µM, OCI-C5x cells, with rucaparib 10 µM, 100% = cells with rucaparib alone): 120% (inactive)
viability ([6]; at 0.00122 µM, OCI-C5x cells, without rucaparib): 121% (inactive)
viability ([6]; at 0.00122 µM, OCI-P5x cells, with rucaparib 20 µM, 100% = cells with rucaparib alone): 101% (inactive)
viability ([6]; at 0.00122 µM, OCI-P5x cells, without rucaparib): 99.9% (active)
viability ([6]; at 0.00488 µM, OCI-C5x cells, with rucaparib 10 µM, 100% = cells with rucaparib alone): 117% (inactive)
viability ([6]; at 0.00488 µM, OCI-C5x cells, without rucaparib): 117% (inactive)
viability ([6]; at 0.00488 µM, OCI-P5x cells, with rucaparib 20 µM, 100% = cells with rucaparib alone): 94.7% (active)
viability ([6]; at 0.00488 µM, OCI-P5x cells, without rucaparib): 104% (inactive)
viability ([6]; at 0.0195 µM, OCI-C5x cells, with rucaparib 10 µM, 100% = cells with rucaparib alone): 125% (inactive)
viability ([6]; at 0.0195 µM, OCI-C5x cells, without rucaparib): 121% (inactive)
viability ([6]; at 0.0195 µM, OCI-P5x cells, with rucaparib 20 µM, 100% = cells with rucaparib alone): 102% (inactive)
viability ([6]; at 0.0195 µM, OCI-P5x cells, without rucaparib): 101% (inactive)
viability ([6]; at 0.0781 µM, OCI-C5x cells, with rucaparib 10 µM, 100% = cells with rucaparib alone): 125% (inactive)
viability ([6]; at 0.0781 µM, OCI-C5x cells, without rucaparib): 118% (inactive)
viability ([6]; at 0.0781 µM, OCI-P5x cells, with rucaparib 20 µM, 100% = cells with rucaparib alone): 95.3% (active)
viability ([6]; at 0.0781 µM, OCI-P5x cells, without rucaparib): 98.1% (active)
viability ([6]; at 0.313 µM, OCI-C5x cells, with rucaparib 10 µM, 100% = cells with rucaparib alone): 138% (inactive)
viability ([6]; at 0.313 µM, OCI-C5x cells, without rucaparib): 130% (inactive)
viability ([6]; at 0.313 µM, OCI-P5x cells, with rucaparib 20 µM, 100% = cells with rucaparib alone): 95.5% (active)
viability ([6]; at 0.313 µM, OCI-P5x cells, without rucaparib): 77.9% (active)
viability ([6]; at 1.25 µM, OCI-C5x cells, with rucaparib 10 µM, 100% = cells with rucaparib alone): 129% (inactive)
viability ([6]; at 1.25 µM, OCI-C5x cells, without rucaparib): 128% (inactive)
viability ([6]; at 1.25 µM, OCI-P5x cells, with rucaparib 20 µM, 100% = cells with rucaparib alone): 89.8% (active)
viability ([6]; at 1.25 µM, OCI-P5x cells, without rucaparib): 77.7% (active)
viability ([6]; at 5 µM, OCI-C5x cells, with rucaparib 10 µM, 100% = cells with rucaparib alone): 113% (inactive)
viability ([6]; at 5 µM, OCI-C5x cells, without rucaparib): 123% (inactive)
viability ([6]; at 5 µM, OCI-P5x cells, with rucaparib 20 µM, 100% = cells with rucaparib alone): 98.5% (active)
viability ([6]; at 5 µM, OCI-P5x cells, without rucaparib): 86.5% (active)
inhibition ([7]; at 0.5 µM, stronger effect = higher value): 9.82% (inactive)
inhibition ([7]; measured here: combination with BGB IC20, at 0.005 µM): 9.58%
inhibition ([7]; measured here: combination with BGB IC40, at 0.005 µM): -35.2%
inhibition [7, 22]: -11%
inhibition ([7]; measured here: combination with cisplatin, at 0.5 µM, stronger effect = higher value): 82.2%
inhibition ([7]; measured here: combination with cisplatin, at 5 µM, stronger effect = higher value): -43.7%
inhibition ([8]; BGB combo, at 5 µM): -3.81%
inhibition ([8]; at 0.5 µM): 4% (inactive)
inhibition ([8]; cisplatin combo, at 5 µM): 14.9%
inhibition [8, 23]: -3.11%
inhibition [8, 24]: 10.7%
inhibition ([8]; single agent, at 5 µM): 26.4%
inhibition ([9]; BGB IC20 combo, at 0.005 µM): -14.7%
inhibition ([9]; BGB IC40 combo, at 0.005 µM): -33.9%
inhibition ([9]; BGB IC40 combo, at 0.05 µM): -28.6%
inhibition ([9]; at 0.5 µM): -17.9% (inactive)
inhibition ([9]; cisplatin combo, at 0.05 µM): -33.7%
inhibition ([9]; cisplatin combo, at 0.5 µM): -25.4%
inhibition ([9]; cisplatin combo, at 5 µM): -32.6%
inhibition ([9]; measured here: 5 uM single agent, at 5 µM): -15.5%
inhibition ([10]; at 0.5 µM): -13.2% (inactive)
inhibition [10, 22]: -35.9%
inhibition [10, 25]: -19.9%
inhibition [10, 26]: -31.3%
inhibition ([11]; at 0.5 µM): -0.55% (inactive)
inhibition ([11]; measured here: with BGB IC20, at 0.5 µM): 6.74%
inhibition ([11]; measured here: with BGB IC20, at 5 µM): 0.541%
inhibition ([11]; measured here: with cisplatin IC20, at 0.5 µM): -17.9%
inhibition ([11]; measured here: with cisplatin IC20, at 5 µM): -0.549%
inhibition ([11]; single agent, at 5 µM): 19.7%
inhibition ([12]; at 0.5 µM): -27.6% (inactive)
inhibition ([12]; measured here: combination with BGB at IC20, at 0.5 µM): -23.3%
inhibition ([12]; measured here: combination with cisplatin at IC20, at 0.5 µM): -22.2%
inhibition ([13]; at 0.5 µM): -0.19% (inactive)
inhibition ([13]; measured here: combo with BGB at IC20, at 0.5 µM): -1.2%
inhibition ([13]; measured here: combo with cisplatin at IC20, at 0.5 µM): 6.56%
inhibition ([14]; at 0.5 µM): 1.01% (inactive)
inhibition ([14]; measured here: inhibition with BGB combination, at 0.05 µM): -4.64%
inhibition ([14]; measured here: inhibition with cisplatin combination, at 0.05 µM): -4.19%
inhibition ([15]; at 0.5 µM): -15% (inactive)
inhibition [15, 25]: -8.95%
inhibition [15, 26]: -20.5%
inhibition ([16]; at 0.5 µM): -5.31% (inactive)
inhibition ([16]; measured here: BGB combination, at 0.5 µM): -12%
inhibition ([16]; measured here: BGB combination, at 5 µM): -10.9%
inhibition ([16]; measured here: cisplatin combination, at 0.5 µM): -2.01%
inhibition ([16]; measured here: cisplatin combination, at 5 µM): -2.78%
inhibition ([17]; BGB combination, concentration series, at 5 µM): 7.08%
inhibition ([17]; at 0.5 µM): 1.18% (inactive)
inhibition ([17]; cisplatin combination, concentration series, at 5 µM): 13.2%
inhibition [18]: 16% (inactive)
inhibition ([18]; measured here: combo with BGB IC20): 24.6%
inhibition ([18]; measured here: combo with cisplatin IC20): 15.9%
inhibition ([19]; at 0.5 µM): 3.66% (inactive)
inhibition ([19]; cisplatin combination, at 0.5 µM): 8.14%
inhibition ([19]; cisplatin combination, at 5 µM): -2.96%
inhibition ([19]; measured here: BGB IC40 combination 0.05 uM, at 0.05 µM): 15.7%
inhibition ([19]; single agent, at 5 µM): -22%
inhibition ([20]; at 0.5 µM): -7.05% (inactive)
inhibition ([20]; cisplatin combo, at 5 µM): 17.7%
inhibition ([20]; measured here: BGB IC40 combination, at 0.05 µM): -27.1%
inhibition [20, 25]: 26.9%
inhibition ([20]; single agent, at 5 µM): -22.4%
inhibition ([21]; at 0.5 µM): -5.28% (inactive)
inhibition [21, 23]: -6.44%
inhibition [21, 24]: -4.7%
inhibition ([21]; single agent, at 0.05 µM): -13.5%
inhibition ([21]; single agent, at 5 µM): 7.92%
